The record followed here is PubChem BioAssay AID2283112 (EPA ToxCast).

Records with an inconclusive call do not appear. The source made the active and inactive calls. Rule for the calls: active = hit-call score of the fitted dose curve at least 0.9, where 1 is the maximum; inconclusive = response in the unintended direction; inactive = score below 0.9.

Chain of rat CYP1A1, Cyp1a1 (gene 24296) (P00185 whole entry, looked up): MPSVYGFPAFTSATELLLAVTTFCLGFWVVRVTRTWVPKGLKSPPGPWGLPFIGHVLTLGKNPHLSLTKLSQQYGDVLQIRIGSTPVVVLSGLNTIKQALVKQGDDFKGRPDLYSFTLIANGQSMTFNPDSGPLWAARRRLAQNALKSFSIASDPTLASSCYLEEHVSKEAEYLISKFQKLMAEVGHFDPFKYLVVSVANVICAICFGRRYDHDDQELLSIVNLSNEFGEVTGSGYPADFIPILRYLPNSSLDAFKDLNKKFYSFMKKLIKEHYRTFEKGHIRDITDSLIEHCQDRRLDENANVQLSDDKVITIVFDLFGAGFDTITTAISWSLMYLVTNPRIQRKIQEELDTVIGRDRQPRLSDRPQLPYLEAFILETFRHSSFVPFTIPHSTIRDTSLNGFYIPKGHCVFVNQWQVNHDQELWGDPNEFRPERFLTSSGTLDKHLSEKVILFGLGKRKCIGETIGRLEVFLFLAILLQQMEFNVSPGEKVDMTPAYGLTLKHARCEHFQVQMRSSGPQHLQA

The assay concerns the target rat CYP1A1, Cyp1a1 (gene 24296) (UniProt P00185). Briefly: NVS_ADME_rCYP1A1: NovaScreen (NVS) CYP450-related Enzyme Activity (ADME) Assay for rat CYP1A1. On the procedure:
NVS_ADME_rCYP1A1 is a biochemical, single-readout assay that uses extracted gene-proteins from baculovirus-insect cells in a cell-free assay. Measurements were taken 1 hour after chemical dosing in a 96-well plate.NVS_ADME_rCYP1A1 is one of one assay component(s) measured or calculated from the NVS_ADME_rCYP1A1 assay. It is designed to make measurements of enzyme activity, a form of enzyme reporter, as detected with fluorescence intensity signals by Fluorescence technology.Data from the assay component NVS_ADME_rCYP1A1 was analyzed into 1 assay endpoint. This assay endpoint, NVS_ADME_rCYP1A1, was analyzed in the positive analysis fitting direction relative to Acetonitrile as the negative control and baseline of activity. Using a type of enzyme reporter, loss-of-signal activity can be used to understand changes in the enzymatic activity as they relate to the gene Cyp1a1. Furthermore, this assay endpoint can be referred to as a primary readout, because this assay has produced multiple assay endpoints where this one serves a enzymatic activity function. To generalize the intended target to other relatable targets, this assay endpoint is annotated to the cyp intended target family, where the subfamily is xenobiotic metabolism.
Binding assays used specific radioligands (tritiated, iodinated) with non-radioactive competitive displacement ligands in agonist or antagonist protocols (as indicated) and various reference compounds and inhibitors to titrate specific binding to receptors and transporters. Most enzyme assays (CYPs, kinases, phosphatases, proteases, HDACs) used recombinant protein and specific substrates (fluorescence mostly, some colorimetric and radioactive) and inhibitors, followed by a biochemical separation of substrate and product. All assays for the biochemical HTS were initially run in duplicate at a single concentration (10 uM for CYP450 assays and 25 uM for all others). Assay-chemical combinations meeting a pre-defined threshold (e.g., 30% inhibition and other criteria defined below) were then run in singleton concentration-response format with maximum concentration of 20 uM for CYPs and 50 uM for all others. Each assay was run with positive and negative controls, and concurrent controls on every plate. The follow-up (secondary) screen tested active chemical-pairs in concentration series, as well as a few additional assays not tested in the primary screen, some selected negative inactives, and several cases re-run in the concentration series for confirmatory purposes.
As to `COP(=S)(OC)Oc1ccc([N+](=O)[O-])cc1`, the call was inactive. On to `CCOP(=S)(OCC)SCn1c(=O)oc2cc(Cl)ccc21`, for which the compound was classed as inactive. As to `CC[C@H](C)[C@H]1O[C@]2(C=C[C@@H]1C)C[C@@H]1C[C@@H](C/C=C(\C)[C@@H](O[C@H]3C[C@H](OC)[C@@H](O[C@H]4C[C@H](OC)[C@@H](NC)[C@H](C)O4)[C@H](C)O3)[C@@H](C)/C=C/C=C3\CO[C@@H]4[C@H](O)C(C)=C[C@@H](C(=O)O1)[C@]34O)O2`, the result was inactive. On the same count and under the same terms, the value for `COP(=S)(OC)Oc1ccc([N+](=O)[O-])c(C)c1` was “inactive”.

As to `CCCN(CCOc1c(Cl)cc(Cl)cc1Cl)C(=O)n1ccnc1`, the AC50 is 2.23 µM (active).

In the case of `COP(=S)(OC)SCn1nnc2ccccc2c1=O`, the compound was called inactive. Still for that read-out and setting: the value for `CC[C@H](C)[C@H]1O[C@]2(C=C[C@@H]1C)C[C@@H]1C[C@@H](C/C=C(\C)[C@@H](O[C@H]3C[C@H](OC)[C@@H](O[C@H]4C[C@H](OC)[C@@H](O)[C@H](C)O4)[C@H](C)O3)[C@@H](C)/C=C/C=C3\CO[C@@H]4[C@H](O)C(C)=C[C@@H](C(=O)O1)[C@]34O)O2` (tested in a mixture with another compound) was “inactive”. For the compound `CCOP(=S)(OCC)Oc1ccc([N+](=O)[O-])cc1`, the AC50 is 7.95 µM (active). Take `COc1nc(C)nc(NC(=O)NS(=O)(=O)c2ccccc2Cl)n1`: the outcome was inactive.

Take `CC(C)(C)C(=O)C(Oc1ccc(Cl)cc1)n1cncn1` (stereo not given): the AC50 is 16.9 µM (active).

As usually defined, the AC50 is the midpoint of the concentration-response curve, whichever way the signal moves.
